About 79,000 compounds went through this panel and 15% of them were active in at least one assay; those are over-represented in the sample as a whole. A number with no mark means an inactive call. The source made the active and inactive calls. Cut-off read from the data, not from the text of the source: active = growth inhibition above about 70%; inactive = the rest.

This assay can be described thus: NCI Yeast Anticancer Drug Screen. Data for the wt2 strain (AID 169).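 Note: 0% = growth of vehicle-treated yeast cultures.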 The conditions noted are these: S. cerevisiae wt2 strain growth inhibition, active compounds read high. The method, then:
Growth inhibition of yeast strains with defined genetic alterations is measured as a screen for potential anti-cancer activity. Selected strains with alterations in DNA damage repair or cell cycle control were exposed to compounds and growth inhibition was measured relative to vehicle treated controls. The strain used in this assay is wt2

As for `COc1ccc2nc(N/N=C/c3sccc3C)cc(C)c2c1`, the growth inhibition reads like this: (at 1.2 µM) 18%; (at 3.7 µM) 4%; (at 11.0 µM) 27%; (at 33.0 µM) 98% (active); (at 100.0 µM) 96% (active).

`CC1(C)CC(=O)C(C(CC(c2ccccc2)c2cc3c(cc2O)OCO3)C2=C(O)CC(C)(C)CC2=O)=C(O)C1` (stereo not given): the growth inhibition reads like this: (at 1.2 µM) -4%; (at 3.7 µM) -5%; (at 11.0 µM) 21%; (at 33.0 µM) 88% (active); (at 100.0 µM) 88% (active).

Regarding `CC(=O)O/N=C/c1c2ccccc2cc2ccccc12`, the growth inhibition is -1% (at 1.2 µM); -1% (at 3.7 µM); -2% (at 11.0 µM); 13% (at 33.0 µM); 32% (at 100.0 µM).

Regarding `Cc1ccc2oc(-c3cccc(N)c3)nc2c1`, the growth inhibition (at 1.2 µM) was -3%; the growth inhibition (at 3.7 µM) is -2%; the growth inhibition (at 11.0 µM) was -2%; the growth inhibition (at 33.0 µM) was 1%; the growth inhibition (at 100.0 µM) is 11%.

Take `Cc1cccc[c]1[Sn]([Cl])([S]/C(C#N)=N/N=C/c1ccc(N(C)C)cc1)[c]1ccccc1C`: the growth inhibition was -1% (at 1.2 µM); -2% (at 3.7 µM); -6% (at 11.0 µM); 32% (at 33.0 µM); 89% (active) (at 100.0 µM).

In the case of `O=Cc1ccccc1B(O)O`, the growth inhibition is 0% (at 1.2 µM); 1% (at 3.7 µM); 77% (active) (at 11.0 µM); 100% (active) (at 33.0 µM); 99% (active) (at 100.0 µM).

With `NNc1nnc(-c2ccccc2)nc1Cc1ccccc1`, the growth inhibition (at 1.2 µM) is -34%; the growth inhibition (at 3.7 µM) is -30%; the growth inhibition (at 11.0 µM) is -11%; the growth inhibition (at 33.0 µM) was 95% (active); the growth inhibition (at 100.0 µM) is 91% (active).

Regarding `CCOC(=O)C(NC(=O)c1ccccc1)[CH](c1ccccc1)[Sn]([c]1ccccc1)([c]1ccccc1)[c]1ccccc1` (stereo not given), the growth inhibition reads like this: (at 1.2 µM) -3%; (at 3.7 µM) -2%; (at 11.0 µM) -1%; (at 33.0 µM) 35%; (at 100.0 µM) 96% (active).

These data come from PubChem BioAssay (NCI).
